The values below come from PubChem BioAssay (EPA / NIEHS).

Where a structure was tested more than once in an assay, its records may differ in their call. Activity calls are given as the source filed them. Rule for the calls: active = hit-call score of the fitted dose curve at least 0.9, where 1 is the maximum; inactive = score below 0.9.

The assay can be described thus: ATG_PBREM_CIS: Attagene CIS-FACTORIAL HepG2 Assay for human Phenobarbital-responsive Enhancer Module (PBREM) (AID 2282955). To be noted: HepG2 PBREM cis-reporter, Attagene multiplexed transcription; actives raise or lower the signal. As to the method: ATG_CIS is a cell-based, multiplexed-readout assay that uses HepG2, a human liver cell line, with measurements taken at 24 hours after chemical dosing in a 24-well plate.ATG_PBREM_CIS is one of 52 assay component(s) measured or calculated from the ATG_CIS assay. It is designed to make measurements of mRNA induction, a form of inducible reporter, as detected with fluorescence intensity signals by Reverse transcription polymerase chain reaction (RT-PCR) and Capillary electrophoresis technology.Data from the assay component ATG_PBREM_CIS was analyzed into 1 assay endpoint. This assay endpoint, ATG_PBREM_CIS, was analyzed with bidirectional fitting relative to DMSO as the negative control and baseline of activity. Using a type of inducible reporter, measures of mRNA for gain or loss-of-signal activity can be used to understand the reporter gene at the transcription factor-level as they relate to the gene NR1I3. Furthermore, this assay endpoint can be referred to as a primary readout, because this assay has produced multiple assay endpoints where this one serves a reporter gene function. To generalize the intended target to other relatable targets, this assay endpoint is annotated to the nuclear receptor intended target family, where the subfamily is non-steroidal.
Human liver HepG2 cells are transiently transfected with multiple reporter transcription units (MRTUs) in 6-well plates using FuGene 6 reagent (Roche; 3 ml FuGene/1 mg DNA). The MRTU constructs are regulated by a cis-regulating element (promoter). […] A major difference between the CIS and TRANS system is that in CIS activities of endogenous TFs are measured, whereas the TRANS assay evaluates changes in activities of exogenous, chimeric NR-Gal4 proteins. […] At the end of 24 hour incubation, total RNA was isolated using TriZol reagent (Invitrogen). The isolated RNA is then reverse-transcribed using oligo(dT) primer and Mo-MLV reverse transcriptase (Invitrogen) with DNAse I (Ambion) treatment for 30 min. The one-tenth of the produced cDNA was amplified by PCR using Taq DNA polymerase (Invitrogen) and two reporter sequence-specific primers. The PCR products were fluorescently labeled by primer extension with 6-arboxyfluorescein (6-FAM) 5'-labeled reporter sequence-specific primer (2 min at 95 C, 20 s at 68 C and 10 min at 72 C) and these products were digested with 5U of HpaI (New England Biolabs) for 2h at 37 C. The fragments were purified using Qiaquick PCR columns (Qiagen), analyzed on an ABI 3130xL genetic analyzer (Applied Biosystems) with peak positions identified by using a set of X-rhodamine (ROX)-labeled MapMarker1000 molecular weight standards (BioVentures). The raw capillary electrophoresis data was processed using Attagraph software (Attagene).
With `O=CC(F)(F)C(F)(F)C(F)(F)C(F)F`, the outcome was inactive.
Turning to `O=C(c1cc(O)c(O)c(O)c1)c1ccc(O)c(O)c1O`, the outcome was inactive.
For `CCCCCc1ccc(O)cc1`, the outcome was inactive.
Consider `O=C1Cc2ccccc2N1c1c(Cl)cccc1Cl`, for which the AC50 is 1.23 µM (active).
In the case of `O=C1C=CC(=O)N1c1cccc(N2C(=O)C=CC2=O)c1`, the outcome was inactive.
For `CCCCCCCCCCCCCCCCCC[N+](C)(C)Cc1ccccc1`, the result was inactive.
With `CCCCC(CC)C(=O)OCCOCCOCCOCCOC(=O)C(CC)CCCC` (stereo not given), the AC50 was 27.6 µM (active).
For `CN(C)c1ccc(C(=C2C=CC(=[N+](C)C)C=C2)c2ccccc2)cc1`, the outcome was inactive.
Turning to `CCCCCCOC(=O)c1ccc(O)cc1`, the AC50 was 29.8 µM (active).
On to `FC(F)(F)C1(F)C(F)(F)C(F)(F)C(F)(F)C(F)(C(F)(F)F)C1(F)F` (stereo not given), for which the outcome was inactive.
Still for that read-out and setting: the same measure for `C=CC(=O)OCCC(F)(F)C(F)(F)C(F)(F)C(F)(F)C(F)(F)C(F)(F)C(F)(F)C(F)(F)F`: “inactive”; for `O=C(OC(=O)C(F)(F)C(F)(F)F)C(F)(F)C(F)(F)F`: “inactive”.
As to `CC1CNCC(C)O1` (stereo not given), the outcome was inactive.
With `FC(F)=C(F)C(F)(F)C(F)(F)C(F)(F)C(F)F`, the result was inactive.
The same measure, in the same setting: the same measure for `COCC1CCC(CO)CC1` (stereo not given): “inactive”; for `FC(F)(F)N1C(F)(F)C(F)(F)OC(F)(F)C1(F)F`: “inactive”.
As for `Cc1cc(C(=C2C=CC(=Nc3ccc(S(=O)(=O)O)cc3)C=C2)c2ccc(Nc3ccc(S(=O)(=O)O)cc3)cc2)cc(S(=O)(=O)O)c1N`, the outcome was inactive.
Turning to `C[C@]12CC[C@@H]3c4ccc(O)cc4CC[C@H]3[C@@H]1CC[C@@H]2OC(=O)CCC1CCCC1`, the outcome was inactive.
Turning to `CCc1cccc(CC)c1N(COC)C(=O)CS(=O)(=O)O`, the AC50 is 8.56 µM (active).
Consider `CN(CCO)S(=O)(=O)C(F)(F)C(F)(F)C(F)(F)C(F)(F)C(F)(F)C(F)(F)C(F)(F)C(F)(F)F`, for which the outcome was inactive.
On to `COC(=O)C(F)(F)C(F)(F)C(F)(F)C(F)(F)C(F)(F)F`, for which the result was inactive.
`C=C(c1ccc(C(=O)O)cc1)c1cc2c(cc1C)C(C)(C)CCC2(C)C`: the AC50 is 30.3 µM (active) and the outcome was inactive.
For `c1cnc2c(c1)ccc1cccnc12`, in that order: 100 µM (active) and “inactive”.
Regarding `Cc1cc(=O)oc2cc(O)ccc12`, the outcome was inactive and the concentration at half-maximal activity (AC50) was 42.3 µM (active).
Turning to `O=S(=O)(O)c1ccc2cc(O)ccc2c1`, the outcome was inactive.
Regarding `CC(C)(c1ccc(Oc2ccc(N)cc2)cc1)c1ccc(Oc2ccc(N)cc2)cc1`, the outcome was inactive.
On to `CCCCCCCCCCCCOC(=O)c1cc(O)c(O)c(O)c1`, for which the AC50 was 21.3 µM (active).
With `CCCCCCCCCCCCCC[n+]1ccccc1`, the outcome was inactive.
As to `C=Cc1ccc(O)c(OC)c1`, the result was inactive.
As to `CC(=O)Nc1ccc(O)cc1`, the outcome was inactive.
Consider `Oc1cccc2c(O)cccc12`, for which the outcome was inactive.
For the molecule `CC(C)[C@@H]1CC[C@@H](C)C[C@H]1O`, the result was inactive.
On to `OCCN1CN(CCO)CN(CCO)C1`, for which the result was inactive.
The same measure, in the same setting: next, `CCOC=C(C(=O)OCC)C(=O)OCC`: “inactive”; `CC1COCc2cc3c(cc21)C(C)(C)C(C)C3(C)C` (stereo not given): “inactive”.
In the case of `CCc1cccc(CC)c1NC(=O)C(=O)O`, the result was inactive.
On to `NC(C(F)(F)F)C(F)(F)F`, for which the outcome was inactive.

For orientation: AC50 means the midpoint of the concentration-response curve, whichever way the signal moves.
